18 compounds from PubChem BioAssay can be followed below.

Unmarked numbers belong to inactive results. How the calls were made is not given here.

The target in this test is Pantothenate synthetase (Mycobacterium tuberculosis (strain ATCC 25618 / H37Rv)) (UniProt P9WIL5). Description: Coupled enzyme confirmation of inhibitors against recombinant Mtb PanC (AID 375).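 Further: 0% = full reaction with vehicle and 100% = no enzyme background.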 Particulars: coupled enzyme assay; at 10 µM, stronger effect = higher value.
Pantothenate synthetase (Mycobacterium tuberculosis (strain ATCC 25618 / H37Rv)), sequence (P9WIL5 whole entry, looked up): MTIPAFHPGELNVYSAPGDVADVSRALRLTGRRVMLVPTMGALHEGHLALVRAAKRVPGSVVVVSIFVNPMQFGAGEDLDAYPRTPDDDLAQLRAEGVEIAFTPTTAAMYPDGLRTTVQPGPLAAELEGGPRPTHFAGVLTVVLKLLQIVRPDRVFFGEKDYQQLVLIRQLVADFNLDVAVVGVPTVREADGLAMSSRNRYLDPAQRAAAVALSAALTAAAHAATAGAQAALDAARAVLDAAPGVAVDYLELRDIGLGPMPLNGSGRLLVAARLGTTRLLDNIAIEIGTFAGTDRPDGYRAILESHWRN
With `Clc1cccc(Cl)c1COc1ccncc1`, the inhibition is 0%.
Regarding `Cc1ccc(C2=N/C(=C/N3CCOCC3)C(=O)O2)cc1`, the inhibition is 1%.
On to `O=C(CCCn1c(=O)c2sccc2n(Cc2cc(=O)n3ccccc3n2)c1=O)NCc1ccco1`, for which the inhibition was 0%.
`COc1ccc2cnn(-c3ccccc3)c(=O)c2c1OC`: the inhibition was 6%.
With `CCOC(=O)N1CCN(C(=O)COc2cc(=O)n(C)c3ccccc23)CC1`, the inhibition is 0%.
Turning to `CCCCCCC(C)n1[nH]c(=O)c2c(C)cc(=O)[nH]c21` (stereo not drawn), the inhibition is 5%.
For `COc1ccc(C2C(C(=O)c3sc(C)nc3C)=C(O)C(=O)N2CCN(C)C)cc1OC` (stereo not drawn), the inhibition is 0%.
Then `CN(C)c1ccc(CNCCC2(O)CCOC(C)(C)C2)cc1` (stereo not drawn), with 2%; and `Cc1sc(NC(=O)CSc2nnc(COc3ccccc3)n2C)c(C#N)c1C`, with 6%.
On to `COc1ccc(-n2c(=O)c3c4c(sc3n3cnnc23)CC(C)CC4)cc1` (stereo not drawn), for which the inhibition is 1%.
For `C[C@@H]1CCC[C@H](C)N1NC(=O)c1ccc(Cl)c(S(N)(=O)=O)c1` the value was 0%.
Regarding `Cn1c(/C=N/n2cnnc2)nc2ccccc21`, the inhibition is 2%.
On to `Nc1ccc2[nH]ncc2c1`, for which the inhibition is 0%.
On to `O=C(O)C1CCCN1C(=O)c1cccs1` (stereo not drawn), for which the inhibition is 7%.
`O=C(c1cccnc1)N1CCN(C(=O)c2ccccc2F)CC1`: the inhibition was 4%.
For the compound `Cc1cccc(Cn2c(SCCN3CCCCC3)nc3c2c(=O)[nH]c(=O)n3C)c1`, the inhibition is 0%.
In the case of `CC(=O)Nc1ccc(S(=O)(=O)N2CCN(Cc3ccncc3)CC2)cc1`, the inhibition is 8%.
As for `CCOc1ccc(-c2nc(C#N)c(NCc3ccc4c(c3)OCO4)o2)cc1`, the inhibition was 3%.
